Sampled rows, rich in hits. Any-hit rate of the full collection: about 3.4%.
FBW7 activator: human FBW7 E3 ligase activation, primary screen; Q969H0; AlphaScreen FBW7–phospho-cyclin E peptide binding, activator screen; normalized activity (activation), % at 26.1 µM; actives 0.13% (n = 650,000); AID 1259310; in the data active = normalized activity above about 1.9%;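 note: purified mutant Fbw7 with reduced substrate affinity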
Target sequence (Q969H0 whole entry, looked up): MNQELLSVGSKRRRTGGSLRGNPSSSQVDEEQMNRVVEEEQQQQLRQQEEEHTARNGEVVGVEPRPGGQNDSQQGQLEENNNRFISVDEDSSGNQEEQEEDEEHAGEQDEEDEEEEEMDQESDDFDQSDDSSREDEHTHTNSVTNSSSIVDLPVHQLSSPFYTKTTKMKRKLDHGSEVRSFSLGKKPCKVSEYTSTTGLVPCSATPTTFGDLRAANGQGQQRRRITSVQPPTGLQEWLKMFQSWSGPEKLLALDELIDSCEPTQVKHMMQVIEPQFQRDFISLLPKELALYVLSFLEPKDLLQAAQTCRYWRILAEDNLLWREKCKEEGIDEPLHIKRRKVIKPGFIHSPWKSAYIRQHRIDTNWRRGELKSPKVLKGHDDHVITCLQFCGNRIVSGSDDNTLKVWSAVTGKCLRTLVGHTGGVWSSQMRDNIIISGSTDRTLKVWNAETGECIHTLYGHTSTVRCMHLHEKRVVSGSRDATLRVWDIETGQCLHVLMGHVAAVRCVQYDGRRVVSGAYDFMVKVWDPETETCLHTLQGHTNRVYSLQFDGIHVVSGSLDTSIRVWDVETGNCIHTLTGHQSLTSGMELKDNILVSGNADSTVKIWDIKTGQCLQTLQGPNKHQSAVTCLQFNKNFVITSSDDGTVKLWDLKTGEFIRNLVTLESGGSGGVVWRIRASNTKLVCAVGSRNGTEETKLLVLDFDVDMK
MITF inh: human MITF inhibition, primary screen; O75030; AlphaScreen MITF homodimerization, bead proximity signal; inhibition, % at 2.6 µM; actives 0.91% (n = 650,000); in the data active = inhibition above about 50%;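 note: 0% = vehicle wells with protein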
GPR151 activ: activates the human receptor GPR151; Q8TDV0; PathHunter beta-arrestin GPR151 cells, luminescence; activation, % at 11.2 µM; actives 1% (n = 650,000); AID 1508602; in the data active = activation above about 4.9%;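 note: 0% = median of compound wells and 100% = cells with positive control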
TEAD-YAP inh: TEAD-YAP interaction inhibition; HEK-TIYL cells, TEAD-Gal4/YAP UAS-luciferase luminescence; inhibition, % at 9.12 µM; actives 1.4% (n = 640,000); AID 1259422; in the data active = inhibition above about 32%;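 note: 0% = median of test compound wells and 100% = reference inhibitor wells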
* hit, by the source's call.

SMILES	FBW7 activator	MITF inh	GPR151 activ	TEAD-YAP inh
CCSc1nc2c(c(=O)[nH]c(=O)n2C)n1CCc1ccc(OC)cc1	0.1	-11.9	0.0	42.6*
CCCNc1nc(NCCN2CCOCC2)nc2c1ncn2-c1ccsc1	-0.2	6.0	-2.3	33.9*
CCN(CC)C(=O)NCCc1nnc(SC)n1C	0.0	-41.8	-1.7	-0.5
OC1CCN(Cc2ccccc2C(F)(F)F)CC1	0.1	40.0	0.5	5.7
O=c1oc2cc(O)ccc2cc1-c1nc(-c2cccs2)cs1	0.2	-17.9	-10.3	77.3*
CCCCc1ccc(C(=O)Nc2ccc(Br)cn2)cc1	0.6	3.6	-1.2	-40.0
N#Cc1c(-c2ccc(Cl)cc2)cc(C2CC2)nc1SCC(N)=O	0.0	10.0	-1.0	10.1
CCc1cc2c(=O)c(-c3ccc4c(c3)OCCCO4)coc2cc1OC(=O)c1ccco1	0.7	3.7	-2.3	44.3*
N#C/C(=C/c1ccc(OCC(=O)O)cc1)c1cccc([N+](=O)[O-])c1	-0.1	0.6	-1.0	4.6
CNC(=O)/C(C#N)=C/c1c(Oc2ccccc2C)nc2c(C)cccn2c1=O	0.0	5.7	1.1	46.6*
CCC(=O)Nc1nnc(SCc2cccc(Cl)c2)s1	0.1	0.0	-0.4	-1.7
CN1C(=O)/C(=C/c2ccc(SCc3ccco3)o2)SC1=S	-0.9	56.9*	0.2	-17.6
CC1=C(C(=O)OCc2ccc3c(c2)OCO3)C(c2ccccc2)NC(=O)N1 (centres undefined)	0.0	15.1	1.0	50.9*
CN1CCN(C(c2ccncc2)c2ccc3cccnc3c2O)CC1 (centres undefined)	-0.2	70.2*	1.6	18.5
CC[C@]1(O)CC2CN(CCc3c([nH]c4ccccc34)[C@@](C(=O)OC)(c3cc4c(cc3OC)N(C)[C@H]3[C@@](O)(C(N)=O)[C@H](O)[C@]5(CC)C=CCN6CC[C@]43[C@@H]65)C2)C1 (some centres undefined)	-0.1	-11.9	-2.9	47.0*
CC(C)c1ccc(-c2csc(NC(=O)c3ccnn3C)n2)cc1	0.0	-22.0	2.5	57.2*
CCCCCC(=O)N1c2ccccc2NC2=C(C(=O)CC(c3ccc(C)cc3)C2)C1c1cccnc1 (centres undefined)	-0.3	-9.4	0.3	5.8
CCN(CC)c1nc(C)nc2sc(C(=O)NCc3ccccn3)c(C)c12	-0.2	-12.8	-0.3	-8.0
CC(=O)Nc1ccc(NC(=O)C2CC=CCC2C(=O)O)cc1 (centres undefined)	-0.1	-4.8	-1.0	1.0
CCOC(=O)c1cnc2c(OC)cccc2c1NCCc1ccccc1	0.1	-4.5	-0.4	-0.2
COC(=O)c1ccc(N2CCCCC2)c2c1C(=O)c1ccccc1C2=O	-0.5	54.8*	3.6	3.2
N#CCNC(=O)c1cc2nc3c(c(C(F)(F)F)n2n1)CCc1ccccc1-3	-0.1	4.9	0.6	-8.0
CCc1ccc(C2C(C#N)=C(N)N(c3ccc(OC)cc3)C3=C2C(=O)CC(C)(C)C3)cc1 (centres undefined)	0.0	1.8	1.6	-13.5
Cc1ccc(-c2c(Nc3ccc(C)c(F)c3)c(=O)c2=O)cc1	0.2	8.6	-0.4	9.3
Cc1ccc(C(Nc2cc(Cl)ncn2)C(F)(F)F)cc1 (centres undefined)	0.8	2.5	1.5	33.7*
SMILES	FBW7 activator	MITF inh	GPR151 activ	TEAD-YAP inh
CCCCNc1c(C=O)c(=O)oc2cc(N(CC)CC)ccc12	0.7	-27.4	-0.2	11.7
Cc1ccc(-n2ncc3c(N4CCCCC4)ncnc32)cc1C	0.0	9.9	-4.4	73.4*
O=Cc1ccccc1OCC(=O)Nc1ccccc1	1.0	14.8	-3.1	32.5*
Cc1cc(Nc2ccc(Oc3ccccc3)cc2)nc(Nc2cccnc2)n1	0.3	12.4	-0.7	-8.3
CC1CCN(c2cc(NCCO)c3c4c(onc24)-c2ccccc2C3=O)CC1	-0.4	38.3	-0.8	4.9
c1cc(-n2cnc3c(NC4CC4)nc(NCCN4CCOCC4)nc32)cs1	0.3	13.9	1.0	41.0*
O=C(COc1ccc(Cl)cc1[N+](=O)[O-])Nc1ccccc1	-0.2	-5.8	-1.4	33.7*
CC1=CC(C)(C)N(S(=O)(=O)c2ccc(Cl)cc2)c2ccccc21	-0.2	0.6	0.2	55.0*
CCc1ccc2nc(SCC(N)=O)c(C#N)cc2c1	-0.1	-9.1	0.9	49.7*
COc1ccc(OC)c(-c2nc(Nc3ccccc3F)sc2CC(=O)O)c1	0.1	2.6	-0.4	-14.2
Cc1cc(C)n(C(=O)/C=C/c2ccccc2)n1	0.3	-1.3	0.7	1.0
CCc1ccc(CN2CCN(C3CCCC3)CC2)cc1	0.0	41.2	0.4	2.1
Cn1nc(C(C)(C)C)cc1C(=O)N1CCC2(CC1)CC(O)(c1nccs1)CO2 (centres undefined)	0.1	3.6	2.2	3.9
O=C(COc1ccc(Cl)cc1)Nc1ccc(Cl)cn1	0.3	13.9	-0.1	-30.9
CNC(=O)c1cc(Cl)c(OC)c(OC)c1	0.1	6.2	-0.5	5.7
Cc1ccn(S(=O)(=O)c2ccc(C)c(N3CCCC3=O)c2C)n1	2.0*	10.9	0.6	7.9
CC(=O)NC(c1cccs1)c1ccc2cccnc2c1O (centres undefined)	-0.2	70.0*	-2.2	91.5*
Cc1ccccc1OCCCn1cc(C=C2C(=O)N(C)C(=O)N(C)C2=O)c2ccccc21	-0.1	-6.7	-1.5	34.4*
COc1ccc(OC)c(C2C=C(c3ccc(C)cc3)Nc3ncnn32)c1 (centres undefined)	-0.1	-0.7	-0.6	66.0*
Cc1nc(CC(=O)N2CCC[C@@H]3CN(CCCc4ccccc4)CC[C@@H]32)cs1	-0.1	6.1	1.2	5.8
CC(C)CNS(=O)(=O)c1ccc2[nH]cc(C(=O)O)c(=O)c2c1	-0.1	12.4	-0.3	3.1
COc1ccc(CC(=O)Nc2cc(Nc3ccccc3C(N)=O)c(C(F)(F)F)cn2)cc1	0.2	-2.2	-1.7	98.0*
COc1ccccc1C(=O)Nc1ccc(N2CCCS2(=O)=O)cc1	0.0	-6.8	-1.8	-41.8
CC(C)n1cnc2c(NC3CCN(Cc4ccccc4)CC3)nc(Cl)nc21	0.0	-2.1	0.5	46.8*
COc1ccc(OC)c(C2C3=C(COC3=O)Nc3cc4c(cc32)OCO4)c1 (centres undefined)	0.6	-6.8	-0.8	54.7*
SMILES	FBW7 activator	MITF inh	GPR151 activ	TEAD-YAP inh
CCCc1cc(NCc2ccco2)n2ncnc2n1	0.1	17.9	1.6	6.1
Cc1c(C#N)c2nc3c(c(-c4ccc(Br)cc4)c2n1-c1ccccc1)CCC3	-0.1	2.4	2.0	12.2
O=C(NCCc1ccccc1)c1ccc2cncc(-c3ccccc3)c2n1	-0.1	-12.6	0.1	47.3*
Cc1cc(OCC(=O)NCCn2cnc(-c3ccc(F)cc3)cc2=O)cc(C)c1Cl	0.0	-5.9	0.5	-1.4
CN1CCN(C(c2cccs2)c2ccc3cccnc3c2O)CC1 (centres undefined)	-0.5	8.7	-1.4	88.5*
Cc1cc2c(c(=O)n1CC1CCCO1)C(c1ccccc1Br)C(C#N)=C(N)O2 (centres undefined)	0.0	-5.8	0.1	0.4
COc1cccc(-c2nc(-c3ccccc3)no2)c1	0.6	3.2	-2.5	-66.5
CC(=O)c1c(C)oc2ccc(NS(=O)(=O)c3c(C)cc(C)cc3C)cc12	0.1	0.2	2.5	37.0*
CC(=O)C1=C(c2ccccc2)N(C(C)=O)n2cnnc2S1	0.0	-5.3	1.1	15.6
COc1cc(C(=O)Nc2ccc(O)cc2C)cc(OC)c1OC	0.1	12.0	-0.6	-0.7
CCN=C1S/C(=C\c2ccc(-c3cccc(C(=O)O)c3)o2)C(=O)N1CC	0.1	8.3	0.8	33.6*

Screens from PubChem BioAssay.
